# Results filed as inconclusive are left out. The source made the active and inactive calls. The calls were made as follows, unless noted: active = hit-call score of the fitted dose curve at least 0.9, where 1 is the maximum; inactive = score below 0.9.
# What was measured:
# [1] = CCTE_Harrill_HTTr_Viability_MCF7: CCTE's 6-hour Cell Viability Assessment for the High-Throughput Transcriptomics (HTTr) Platform, in MCF-7 cells cultured in DMEM + 10% fetal bovine serum, Harrill Lab (AID 2284010)
# How it was run: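 Cells were dosed with chemicals in an eight-point dilution series, imaged 6 hours later for propidium iodide uptake, and the endpoint was analyzed by bidirectional fitting against DMSO as negative control.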
# [2] = CCTE_Harrill_HTTr_Apoptosis_MCF7: CCTE's 6-hour Apoptosis Assessment for the High-Throughput Transcriptomics (HTTr) Platform, in MCF-7 cells cultured in DMEM + 10% fetal bovine serum, Harrill Lab (AID 2284011)
# How it was run: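 MCF-7 cells in DMEM + 10% fetal bovine serum were exposed to chemicals for 6 hours over an eight-point dilution series. Caspase-3/7 activation was imaged by high content imaging with CellEvent Caspase 3/7 Green; bidirectional fitting used DMSO as baseline.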
# [3] = CCTE_Harrill_HTTr_CellCount_MCF7: CCTE's Cell Proliferation Assessment for the High-Throughput Transcriptomics (HTTr) Platform, Harrill Lab (AID 2284012; active = hit-call score of the fitted dose curve at least 0.9, where 1 is the maximum;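 also: count of Hoechst-stained nuclei per well by high-content imaging in MCF-7 cells; cells exposed to compound for six hours; intended direction is loss of nuclei count meaning fewer cells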)
# How it was run: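 Chemicals in eight-point dilution series are added to MCF-7 cells for six hours, nuclei are stained with Hoechst and imaged, and per-well nuclei counts are fitted in both directions relative to DMSO controls.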
# [4] = CCTE_Shafer_MEA_dev_firing_rate_mean: CCTE's Neural Network Formation Assay for Mean Firing Rate, Shafer Lab (AID 2284031)
# How it was run: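 Rat primary cortical neurons were seeded on multielectrode arrays and treated from plating through day 12, with redosing at each feed. Spontaneous spiking was recorded four times; mean firing rate AUC was fitted downward against DMSO.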
# [5] = CCTE_Shafer_MEA_dev_per_burst_spike_percent: CCTE's Neural Network Formation Assay for Percent of Spikes in a Burst, Shafer Lab (AID 2284032);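 also: fitted as a decrease in burst spike percentage below DMSO baseline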
# How it was run: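 Rat primary cortical neurons on 16-electrode MEA wells, dosed from plating day 0 for 12 days with renewal on DIV 5 and 9; spikes-in-bursts percentage averaged over bursting electrodes, collapsed as AUC across days 5, 7, 9, 12; loss direction versus DMSO.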
# [6] = CCTE_Shafer_MEA_dev_active_electrodes_number: CCTE's Neural Network Formation Assay for Number of Active Electrodes, Shafer Lab (AID 2284040; active = hit-call score of the fitted dose curve at least 0.9, where 1 is the maximum;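 also: potency for loss of active electrodes versus DMSO so lower counts are hits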)
# How it was run: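 Primary rat cortical neurons on 16-electrode MEA wells, exposed from day 0 through day 12 with compound renewed at DIV 5 and 9 feeds. Active electrodes (mean firing ≥5 spikes/min) counted at DIV 5, 7, 9, 12; trapezoidal AUC across days, loss-of-signal versus DMSO.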
# [7] = CCTE_Shafer_MEA_dev_burst_rate: CCTE's Neural Network Formation Assay for Burst Rate, Shafer Lab (AID 2284042)
# How it was run: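 Primary rat cortical neurons on PEI-coated 48-well MEA plates (laminin added with cells at plating) (16 electrodes/well), exposed from plating to day 12, dosing renewed at DIV 5 and 9. Burst rate averaged over active electrodes, recorded DIV 5, 7, 9, 12, summarized as AUC; loss versus DMSO.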
# [8] = CCTE_Shafer_MEA_dev_bursting_electrodes_number: CCTE's Neural Network Formation Assay for Number of Bursting Electrodes, Shafer Lab (AID 2284043; active = hit-call score of the fitted dose curve at least 0.9, where 1 is the maximum;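 also: potency is for loss of bursting electrodes relative to DMSO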)
# How it was run: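 Primary rat cortical neurons were cultured on PEI-coated 48-well MEA plates (16 electrodes/well) and exposed from plating through day 12, with compound renewed at feeds on DIV 5 and 9. Electrodes bursting ≥1 per 2 min were counted on DIV 5, 7, 9, 12; trapezoidal AUC taken.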
# [9] = CCTE_Shafer_MEA_dev_per_burst_interspike_interval: CCTE's Neural Network Formation Assay for Burst Interspike Interval, Shafer Lab (AID 2284044);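 also: mean spike spacing inside bursts as AUC over recordings on days 5 7 9 12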
# How it was run: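 Rat cortical primary cultures, 16 electrodes/well; compound from plating, renewed with full media change DIV 5 and 9. Spikes via adaptive detector; per-burst ISI well-mean over active bursting electrodes; AUC of DIV 5/7/9/12 recordings; loss-direction fit vs DMSO.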
# [10] = CCTE_Shafer_MEA_dev_burst_duration_mean: CCTE's Neural Network Formation Assay for Mean Burst Duration, Shafer Lab (AID 2284045)
# How it was run: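 Primary rat cortical neurons on PEI-coated 16-electrode MEA wells, exposed from plating through day 12 with compound renewed at DIV 5 and 9; spontaneous activity recorded days 5, 7, 9, 12. Well-mean burst duration collapsed as trapezoidal AUC, fitted for loss versus DMSO.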
# [11] = CCTE_Shafer_MEA_dev_interburst_interval_mean: CCTE's Neural Network Formation Assay for Mean Interburst Interval, Shafer Lab (AID 2284046);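 also: well-mean interburst interval of bursting electrodes as AUC over four recording days; curve fitted for decrease in interburst interval relative to DMSO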
# How it was run: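 Recordings on days 5, 7, 9 and 12 give well-mean interburst interval across actively bursting electrodes, summarized as area under the curve. Cultures: rat cortical neurons, continuous exposure from day 0, compound renewed at feeds; decrease analyzed versus DMSO.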
# [12] = CCTE_Shafer_MEA_dev_inter_network_spike_interval_mean: CCTE's Neural Network Formation Assay for Mean Inter-network Spike Interval, Shafer Lab (AID 2284047)
# How it was run: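 Primary rat cortical neurons on 16-electrode MEA wells, exposed from plating day 0 through DIV 12, compound renewed at DIV 5 and 9 media changes. Mean interval between network-spike peaks recorded DIV 5, 7, 9, 12; collapsed as trapezoidal AUC, fitted downward versus DMSO.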
# [13] = CCTE_Shafer_MEA_dev_network_spike_peak: CCTE's Neural Network Formation Assay for Mean Number of Electrodes in Network Spike, Shafer Lab (AID 2284049);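 also: fitted for loss of signal meaning fewer electrodes in network spikes than DMSO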
# How it was run: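 Continuous 12-day exposure of rat cortical cultures, starting at plating, on MEA plates. Endpoint: electrodes participating in network-spike peaks, AUC across DIV 5–12, DMSO as negative control.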
# [14] = CCTE_Shafer_MEA_dev_spike_duration_mean: CCTE's Neural Network Formation Assay for Mean Spike Duration, Shafer Lab (AID 2284051);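 also: mean network spike duration pooled as area under curve over DIV 5 to 12 recordings; potency for a decrease in mean network spike duration versus DMSO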
# How it was run: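 Primary rat cortical neurons on 16-electrode MEA wells (PEI-coated, laminin in plating drop), exposed from plating through DIV 12 with compound renewed at DIV 5 and 9. Mean network-spike duration recorded DIV 5, 7, 9, 12; trapezoidal AUC across days, DMSO baseline.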
# [15] = CCTE_Shafer_MEA_dev_network_spike_duration_std: CCTE's Neural Network Formation Assay for Standard Deviation of Network Spike Duration, Shafer Lab (AID 2284052);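 also: area under curve of spike duration SD across recording days 5 to 12; hits are decreases in network spike duration SD versus DMSO vehicle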
# How it was run: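 Primary rat cortical neurons on PEI-coated 16-electrode MEA wells, exposed from plating day 0 through day 12 with compound renewed at DIV 5 and 9. Network spike duration SD recorded on days 5, 7, 9, 12, collapsed as trapezoidal AUC; loss-of-signal fit versus DMSO.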
# [16] = CCTE_Shafer_MEA_dev_per_network_spike_spike_number_mean: CCTE's Neural Network Formation Assay for Mean Number of Spikes in a Network Spike, Shafer Lab (AID 2284053);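 also: fitted as decrease in spikes per network spike relative to DMSO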
# How it was run: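 Primary rat cortical neurons on 48-well, 16-electrode MEA plates were exposed from plating to DIV 12, with dosing renewed on DIV 5 and 9. Spikes per network spike (0.05 s peak window) were recorded on DIV 5, 7, 9 and 12 and collapsed as trapezoidal AUC versus DMSO.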
# [17] = CCTE_Shafer_MEA_dev_per_network_spike_spike_percent: CCTE's Neural Network Formation Assay for Percent of Spikes in a Network Spike, Shafer Lab (AID 2284054)
# How it was run: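 Primary rat cortical neurons on 16-electrode MEA wells (PEI-coated, laminin at plating), exposed from day 0 with renewal at DIV 5 and 9; spikes within 0.05 s of network-spike peaks over total spikes, AUC across days 5, 7, 9, 12.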
# [18] = CCTE_Shafer_MEA_dev_LDH: CCTE's Lactate Dehydrogenase Assay for Cytotoxicity in the Neural Network Formation Assay, Shafer Lab (AID 2284068; active = hit-call score of the fitted dose curve at least 0.9, where 1 is the maximum;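 also: exposure for twelve days from plating with re-dosing on DIV 5 and 9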)
# How it was run: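 Primary rat cortical neurons were plated on PEI/laminin MEA plates and exposed from day 0 for twelve days, with compound renewed at DIV 5 and 9. Cytotoxicity was determined by spectrophotometric LDH assay relative to DMSO.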
# [19] = CCTE_Shafer_MEA_dev_AB: CCTE's Alamar Blue Assay for Cytotoxicity in the Neural Network Formation Assay, Shafer Lab (AID 2284083; active = hit-call score of the fitted dose curve at least 0.9, where 1 is the maximum;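 also: twelve days of exposure from plating with re-dosing on DIV 5 and 9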)
# How it was run: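 Primary rat cortical neurons on PEI-coated 48-well MEA plates, 1.5 x 10^5 cells/well in laminin drop; compound exposure from day 0 of plating for twelve days, renewed at medium changes on DIV 5 and 9. Viability read as resazurin reduction by fluorescence, relative to DMSO.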
# [20] = CCTE_Shafer_MEA_dev_mutual_information_norm: CCTE's Neural Network Formation Assay for Mutual Information Normalization, Shafer Lab (AID 2284091);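 also: mutual information between electrodes summarised as area under curve across four recording days; potency is for a decrease in mutual information relative to DMSO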
# How it was run: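 Rat cortical cultures, 48-well MEA, continuous exposure DIV 0–12 with full media/compound change DIV 5 and 9. Readout: inter-electrode mutual information, AxIS adaptive spike detection; AUC across DIV 5/7/9/12 recordings; DMSO baseline, negative fitting direction.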
# [21] = CCTE_Shafer_MEA_dev_correlation_coefficient_mean: CCTE's Neural Network Formation Assay for Mean Correlation Coefficient, Shafer Lab (AID 2284093);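 also: well mean pairwise spike train correlation integrated as AUC over recording days 5 to 12; potency fitted for loss of correlation relative to DMSO vehicle wells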
# How it was run: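 Spontaneous activity recorded on days 5, 7, 9 and 12 post-plating; pairwise spike correlations are averaged across active electrodes and collapsed to an area-under-curve. Rat cortical cultures are dosed from plating through 12 days, with compound renewed at media changes.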
smiles,measurement,setting,value
COP(=S)(Oc1cc(Cl)c(Br)cc1Cl)c1ccccc1 (stereo unspecified),outcome,[1],inactive
same,outcome,[2],inactive
same,outcome,[3],inactive
NCCc1cc(O)c(O)cc1O,outcome,[4],inactive
same,AC50,[5],6.25 µM (active)
same,AC50,[6],4.79 µM (active)
same,outcome,[7],inactive
same,AC50,[8],4.29 µM (active)
same,outcome,[9],inactive
same,outcome,[10],inactive
same,outcome,[11],inactive
same,outcome,[12],inactive
same,AC50,[13],6.57 µM (active)
same,AC50,[14],5.15 µM (active)
same,outcome,[15],inactive
same,AC50,[16],4.47 µM (active)
same,AC50,[17],10.1 µM (active)
same,AC50,[18],6.82 µM (active)
same,AC50,[19],9.87 µM (active)
same,AC50,[20],3.2 µM (active)
same,AC50,[21],5.28 µM (active)

# — PubChem BioAssay (EPA / NIEHS)
